Measured values as given in PubChem BioAssay (NCI).
About 79,000 compounds went through this panel and 15% of them were active in at least one assay; those are over-represented in the sample as a whole. No stated cut-off is given here; in the data, active means growth inhibition above about 70%; inactive means the rest.

Experiments:
[1] = NCI Yeast Anticancer Drug Screen. Data for the rad50 strain (AID 155);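 further: 0% = growth of vehicle-only cultures of the same strain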; details: S. cerevisiae rad50 strain growth inhibition; at 50.0 µM; active compounds read high
Outline: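 Yeast carrying a defined DNA repair defect were exposed to test compounds, and growth was compared with vehicle-treated controls to give percent inhibition.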

[2] = NCI Yeast Anticancer Drug Screen. Data for the mec2-1 strain (AID 157); details: S. cerevisiae mec2-1 strain, at 50.0 µM, active compounds read high
Outline: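 Strain: mec2-1 (DNA repair/cell cycle alteration). Compound exposure, then growth measured; inhibition expressed relative to vehicle.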

[3] = NCI Yeast Anticancer Drug Screen. Data for the sgs1 mgt1 strain (AID 161);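 further: 0% = growth of cultures given vehicle only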; details: S. cerevisiae sgs1 mgt1 strain, at 50.0 µM, active compounds read high
Outline: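 Mutant yeast exposed to compound; growth scored against vehicle-only wells.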

[4] = NCI Yeast Anticancer Drug Screen. Data for the cln2 rad14 strain (AID 165);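 further: 0% = growth equal to vehicle treated cultures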; details: S. cerevisiae cln2 rad14 strain, at 50.0 µM, active compounds read high
Outline: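 Compounds are applied to the cln2 rad14 yeast strain, and growth is then compared with that of vehicle-treated cultures to give inhibition.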

[5] = NCI Yeast Anticancer Drug Screen. Data for the bub3 strain (AID 167); details: S. cerevisiae bub3 mutant strain, at 50.0 µM, active compounds read high
Outline: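 Compounds were applied to a genetically altered yeast strain carrying a cell-cycle control defect. Growth inhibition was scored against vehicle-treated controls.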

[6] = NCI Yeast Anticancer Drug Screen. Data for the mlh1 rad18 strain (AID 175); details: S. cerevisiae mlh1 rad18 strain growth inhibition; at 50.0 µM; active compounds read high
Outline: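 Read-out is yeast growth inhibition, calculated against vehicle-only controls. The compound was applied to a strain engineered with DNA damage repair alterations.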

Measured: growth inhibition

CCCC(SCCO)C(CC)CSCCO (stereo not given)
inactive: [1] -16.8% | [2] -9.55% | [3] 2.65% | [4] -14.5% | [5] 13.1% | [6] 5.7%

COc1ccc(-n2nnnc2C2(Nc3ccccc3)CCN(Cc3ccccc3)CC2)cc1
inactive: [1] -22.4% | [2] -8.4% | [3] -1.4% | [4] 2.65% | [5] -2.15% | [6] 10.4%

CCCCCCCCCC/C=C/C=O
inactive: [1] 57.6% | [2] 43.5% | [3] 53.8% | [4] 18.7% | [5] 43.6% | [6] 8.9%

C[N+](C)=c1ccc2nc3ccc(N)cc3sc-2c1
inactive: [1] -84.8% | [2] -59.5% | [3] -43.6% | [4] -66.7% | [5] -79.8% | [6] -76.8%

CCCCOC(=O)NC(C)=O
inactive: [1] -14.1% | [2] -18.9% | [3] -15.2% | [4] -11.6% | [5] -1.55% | [6] -16.1%

CCOC(=O)NC(Nc1cccc(C(F)(F)F)c1)(C(F)(F)F)C(F)(F)F
inactive: [1] 1.45% | [2] -10.3% | [3] -38.5% | [4] 7.7% | [5] -15.6% | [6] -3.3%

O=C1Nc2cc(F)ccc2C1=O
inactive: [1] 15.5% | [2] 15.1% | [3] 7.95% | [4] 10.7% | [5] 19.6% | [6] 19.4%

Cc1nc2c(o1)C(=Nc1ccccc1)c1ccccc1C2=Nc1ccccc1
inactive: [1] -7.45% | [2] -23.4% | [3] 1.45% | [4] -13.9% | [5] -20.1% | [6] -9.65%

CN=C(N/N=C/c1ccccc1)N(C)C
inactive: [1] 5.95% | [2] 11.1% | [3] -5.35% | [4] -3% | [5] 23.9% | [6] 10.4%

CN(C)c1ccc(C(=O)CCCN2CCC(O)(c3ccc(Cl)cc3)CC2)cc1
inactive: [1] 37.4% | [2] 14.8% | [3] 36.6% | [4] 6.4% | [5] 18.1% | [6] 21.9%

C(=C\c1ccco1)/c1ccco1
inactive: [1] 25.1% | [2] 11.2% | [3] 12.3% | [4] 9.85% | [5] -20.9% | [6] -25.9%

O=CCCn1[nH]c(=O)ccc1=O
inactive: [1] 2.4% | [2] -4.65% | [3] 15.9% | [4] 20.2% | [5] 25.1% | [6] 12.9%

CCCCOC(=S)Nc1ccc(S(=O)(=O)c2ccc(NC(=S)OCCCC)cc2)cc1
inactive: [1] 23.4% | [2] 0.15% | [3] 13.4% | [4] 9.35% | [5] -4.9% | [6] -9.65%

Cc1ccc(C)c(NC(=O)C(=O)C(C(=O)c2ccc3ccccc3c2)C2OC(=O)c3ccccc32)c1 (stereo not given)
inactive: [1] 23.9% | [2] 15.8% | [3] 35.9% | [4] 23.5% | [5] 4.15% | [6] 13.7%

Nc1n[nH]c(CCCCc2nc(N)n[nH]2)n1
inactive: [1] -23.2% | [2] -24.4% | [3] -2.55% | [4] -39.8% | [5] -4.25% | [6] -1.9%

O=C1CSC(c2cccc(C(F)(F)F)c2)N1c1nncs1 (stereo not given)
inactive: [1] 10.5% | [2] 2.15% | [3] 19.6% | [4] 7.95% | [5] 16.6% | [6] 15.1%

COc1ccc(Cc2ccccc2)cc1
inactive: [1] -2% | [2] -13.2% | [3] 17.4% | [4] 7.8% | [5] -4.55% | [6] 6.65%

O=C(CCC(=O)Nc1ccccc1[N+](=O)[O-])CC(=O)c1ccc(Br)cc1
inactive: [1] 4.85% | [2] 7.75% | [3] -2.95% | [4] 9.3% | [5] -13.1% | [6] 6.15%

O=C1C=C(Cl)C(=O)O1
inactive: [1] 8.85% | [2] 10.2% | [3] -8.8% | [4] -9.1% | [5] -8% | [6] 15.6%

CC(C)n1cnc2c(=O)[nH]c(=O)[nH]c21
inactive: [1] -9.55% | [2] -4.55% | [3] 9.25% | [4] -39.8% | [5] -5.2% | [6] 2.9%
